Tau FP inhib = qHTS for Inhibitors of Tau Fibril Formation, Fluorescence Polarization; Potency, µM (doses to about 57.7 µM), for the others: top-dose activity, negative = inhibition, usual class: inhibitors; K18 P301L tau heparin fibrillization, Alexa594 FP, 6 h; 0.39% of 280,000 active; Microtubule-associated protein tau (Homo sapiens), P10636; further: nearly all actives have a fitted effect of over 55% in size
Target sequence (P10636 561-689 P618L limits assumed): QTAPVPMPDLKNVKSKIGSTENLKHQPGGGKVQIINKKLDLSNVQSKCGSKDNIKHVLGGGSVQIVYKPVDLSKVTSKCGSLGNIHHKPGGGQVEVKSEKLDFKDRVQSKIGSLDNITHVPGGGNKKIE
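Human K18 P301L fragment (15 uM unlabeled plus 0.24 uM Alexa 594-labeled) in 100 mM sodium acetate pH 7 with compound, aggregation induced by 20 uM heparin for 6 hr at 37 C. ThT (30 uM) added for 1 hr, then Alexa 594 FP read.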
Tau fibril ThT = qHTS for Inhibitors of Tau Fibril Formation, Thioflavin T Binding; Microtubule-associated protein tau (Homo sapiens), P10636; recombinant tau K18 P301L, heparin-induced fibrillization, ThT fluorescence; Potency, µM (highest dose often 57.4 µM), without a hit: at the highest dose activity, negative = inhibition, usual class: inhibitors; 2.1% of 270,000 active; further: nearly all actives have a fitted effect of over 55% in size
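Fibril formation assay: tau K18 P301L at 15 uM with trace Alexa 594 label, heparin inducer 20 uM, pH 7 sodium acetate buffer, 37 C for 6 hr; endpoint ThT signal.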
ALDH1A1 inh = qHTS Assay for Inhibitors of Aldehyde Dehydrogenase 1 (ALDH1A1) | Aldehyde dehydrogenase 1A1 (Homo sapiens), P00352 | Purified ALDH1A1, NADH fluorescence, propionaldehyde substrate | Potency, µM (series often up to 75.3 µM), inactives show at the highest dose activity, negative = inhibition, usual class: inhibitors | 7.3% of 220,000 active | AID 1030, 2008; active means well fitted inhibition curve with a large enough effect, not every such curve was filed as active; inconclusive means small, poorly fitted or top-dose-only effect, or another doubt; inactive means no such curve, though single readings can be large or run the other way;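 further: plate controls were no enzyme wells and a reference inhibitor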
Tau fluor counter = Counterscreen qHTS for Inhibitors of Tau Fibril Formation, Fluorescence Polarization; tau K18 P301L (four-repeat tau fragment) Alexa594 fluorescence, heparin fibrillization; AID 1463, 2008; 0.93% of 280,000 active; Potency, µM (top dose mostly 57.7 µM), for inactives: top-dose activity change, negative = decrease; further: nearly all actives have a fitted effect of over 55% in size
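Human K18 P301L tau (15 uM unlabeled plus 0.24 uM Alexa 594-labeled, final) in 100 mM sodium acetate pH 7 was mixed with compound and 20 uM heparin and incubated 6 hr at 37 C.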
HPGD inh = qHTS Assay for Inhibitors of HPGD (15-Hydroxyprostaglandin Dehydrogenase); 4.3% of 150,000 active; AID 894, 2007; purified HPGD, NADH fluorescence kinetic, PGE2 substrate; Potency, µM, for inactives: top-dose activity change, negative = inhibition, actives largely listed as inhibitors; 15-hydroxyprostaglandin dehydrogenase [NAD(+)] (Homo sapiens), P15428; active means well fitted inhibition curve with a large enough effect, not every such curve was filed as active; inconclusive means small, poorly fitted or top-dose-only effect, or another doubt; inactive means no such curve, though single readings can be large or run the other way
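NADH formation kinetics: reaction with 30 uM PGE2 and 1 mM NAD+ (final), 20 nM enzyme, Tris-HCl pH 8 with Tween 20, after 15 min compound preincubation at room temperature. Fluorescence change, last versus first of five reads.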
NPSR antagonist = qHTS Assay for Antagonists of the Neuropeptide S Receptor: cAMP Signal Transduction. 1% of 220,000 active. CHO-NPSR cells, cAMP TR-FRET, antagonist mode. AID 1461, 2008. Potency, µM (highest dose often 38.3 µM), inactives show at the top dose activity change, negative = inhibition, most hits filed as inhibitors; further: nearly all actives have a fitted effect of over 50% in size
Target sequence (Q6W5P4 whole entry, looked up): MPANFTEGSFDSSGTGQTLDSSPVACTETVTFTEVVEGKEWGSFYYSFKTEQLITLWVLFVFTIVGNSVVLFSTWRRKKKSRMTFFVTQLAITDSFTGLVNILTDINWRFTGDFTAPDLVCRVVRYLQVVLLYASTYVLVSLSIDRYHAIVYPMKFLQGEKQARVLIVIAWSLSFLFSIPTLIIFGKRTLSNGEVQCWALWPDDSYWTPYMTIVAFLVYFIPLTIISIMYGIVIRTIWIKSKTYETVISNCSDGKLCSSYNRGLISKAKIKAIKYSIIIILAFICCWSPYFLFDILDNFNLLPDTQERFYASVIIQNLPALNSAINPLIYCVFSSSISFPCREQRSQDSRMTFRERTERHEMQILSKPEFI
Numbers without * were called inactive; ? = inconclusive; nt = no result given; [ ] = dose if it differs, or a comment. An excerpt weighted towards active compounds, which were near 9.5% of everything screened. Unless noted, the call rests on the fitted dose curve; in most records, active means well fitted curve in the direction sought with a large enough effect; inconclusive means small, poorly fitted or top-dose-only effect, or another doubt; inactive means no such curve, though single readings can be large; an effect the other way counts as inactive or inconclusive. Unless noted, on the % scale 0 is the no-effect control and ±100 the full control effect; potency means the concentration at half of the fitted maximal effect.

SMILES	Tau FP inhib	Tau fibril ThT	ALDH1A1 inh	Tau fluor counter	HPGD inh	NPSR antagonist
Nc1ccc(N)c(C(=O)O)c1	?	14µM*	nt	?	nt	-18%
Cc1ccccc1Nc1oc(-c2ccccc2)nc1-c1cccs1	-6%	-13%	1%	-11%	-12%	nt
CCCCCn1c(CN2CCN(C(=O)c3ccco3)CC2)nc2c1c(=O)n(C)c(=O)n2C	-2%	-16%	nt	-18%	nt	-15%
COc1ccc(C2C(C(=O)N3CCC(C(N)=O)CC3)CC(=O)N2c2ccc(OC)cc2)cc1 (stereo not given)	2%	0%	?	-3%	nt	44%
CCOc1ccc(OCc2ccc(C(=O)N3CCCC3)o2)cc1	2%	?	28µM*	-13%	?	2%[46.1 µM]
CCCCn1nnc(NC(=S)NC(=O)c2cccs2)n1	-1%	-5%	20µM*	-6%	nt	-2%[46.1 µM]
CC(NC(=O)COC(=O)C1CSC2(C)CCC(=O)N12)C12CC3CC(CC(C3)C1)C2 (stereo not given)	1%	-9%	4.5µM*	-11%	nt	-4%
CN(C)S(=O)(=O)c1cccc(NC(=S)Nc2cccc3cnccc23)c1	?	?	7.9µM*	-29%	nt	14%
OC(CN1CCN(c2ccccc2)CC1)c1ccc2c(c1)CCN2 (stereo not given)	1%	-2%	7.1µM*	-8%	-6%	-2%
CCSC1=C(C#N)C2(CCCCC2)C(C#N)=C(N)N1	9%	-4%	10µM*	-13%	-3%	-15%[46.1 µM]
C/C=C(\C)C(=O)C[Si](C)(C)c1ccccc1	?	?	12%	2%	-1%	nt
Cc1ccc(N=Nc2c(O)ccc3cc(S(=O)(=O)O)ccc23)cc1	nt	nt	8%[13.5 µM]	nt	-24%	nt
COc1ccc(-n2c(=S)[nH]c3cc(C(=O)NCCCN4CCCC4=O)ccc3c2=O)c(OC)c1	1%	-9%	14µM*	-6%	-16%	-7%[46.1 µM]
Cc1cc(-c2ccco2)n(-c2ccccc2)n1	?	32µM*	1.4µM*	-14%	32µM*	-22%[46.1 µM]
O=C(NCCc1c[nH]c2ccccc12)C1CCN(S(=O)(=O)c2ccccc2F)CC1	7%	-6%	?	-16%	nt	-12%
C#CCNC(=O)C1=C[C@H](c2ccc(Br)cc2)[C@@H](CCCO)[C@H](OCC)O1	7%	5%	2%	-2%	nt	16%
N#Cc1c(/N=C/c2ccco2)sc2c1CCCCC2	-10%	4.5µM*	14µM*	-23%	-28%	-23%[46.1 µM]
Cc1c(Nc2cc(N3CCCCCC3)c3nonc3c2[N+](=O)[O-])c(=O)n(-c2ccccc2)n1C	10%	-20%	5%	-1%	11µM*	-13%[46.1 µM]
N=c1sccn1CC(=O)Nc1ccc(S(N)(=O)=O)cc1	-3%	-3%	7.1µM*	-5%	nt	-21%
CC(C)NC(=O)CN1CCN(C(=O)CCl)CC1	-1%	-5%	3.2µM*	1%	nt	12%
COc1ccc2nc(C)cc(SCC(=O)N/N=C/c3ccc(O)cc3O)c2c1	2%	?	25µM*	?	-21%	20%
O=C(N/N=C/c1ccc([N+](=O)[O-])o1)c1ccncc1	-2%	?	-4%	1%	nt	28%
Cc1cnc(CNc2nc(-c3ccccc3Cl)nc3ccccc23)cn1	nt	nt	14µM*	nt	nt	nt
Nc1ncc([N+](=O)[O-])cc1Br	-2%	0%	nt	1%	nt	-22%
CCCCC1=CC2=C(c3ccco3)C(=O)C(C)(OC(=O)c3ccc(OC)cc3)C(=O)C2=CN1C1CCCCC1 (stereo not given)	-1%[11.6 µM]	?	1%[13.5 µM]	-7%[11.6 µM]	?	10µM*
SMILES	Tau FP inhib	Tau fibril ThT	ALDH1A1 inh	Tau fluor counter	HPGD inh	NPSR antagonist
COc1ccc(N2CCN(C(c3ccc(F)cc3)c3sc4nc(-c5ccco5)nn4c3O)CC2)cc1 (stereo not given)	1%	?	nt	?	nt	nt
CN(C1CCCCC1)S(=O)(=O)c1ccc2c(c1)c(=O)c(C(=O)NCCN1CCCC1)cn2C	5%	-6%	7.9µM*	-3%	-10%	-6%[46.1 µM]
C[C@@H]1C(=O)O[C@H]2[C@@H](O)[C@@]34[C@H]5CC(C(C)(C)C)[C@]36[C@@H](OC(=O)[C@@H]6O)O[C@@]4(C(=O)O5)[C@@]12O (stereo not given in full)	-8%	2%	9%	0%	0%	nt
CC(=O)c1c(C)[nH]c(C(=O)Nc2cccc(S(=O)(=O)N(C)c3ccccc3)c2)c1C	28µM*	-17%	3%	14µM*[quencher]	nt	-37%
CCN(CC)c1ccc(/C=C(/C#N)C(=O)NC(C)C)o1	0%	?	10µM*	-9%	nt	-22%
CCOc1ccccc1C(=O)Nc1cc(-c2nc3cccnc3s2)ccc1C	3%	-9%	nt	-17%	nt	nt
Cn1c(CN2CCCC2)nc2cc(NC(=O)c3cccs3)ccc21	-7%	-15%	?	-3%	-21%	-3%
Cc1nn(-c2ccccc2)c(N)c1C1(O)C(=O)N(C(C)C)c2ccccc21 (stereo not given)	-7%	-12%	?	-13%	-2%	11%
COc1ccc(OC)c(NC(=O)N2CCN(S(=O)(=O)c3ccc4c(ccn4C)c3)CC2)c1	4%	-3%	nt	-23%	nt	nt
O=C(Nc1ccccc1)C1=C[C@H](c2coc3ccccc3c2=O)C[C@H](OCc2ccc(CO)cc2)O1	-2%	-11%	-7%	-24%	nt	34%
CCS(=O)(=O)Nc1ccc(NC(C)=O)cc1	-2%	-9%	8%	0%	25µM*	-4%[46.1 µM]
COCCn1c(C)cc(C2=NNC(=Nc3ccc(Cl)cc3Cl)SC2)c1C	-4%	-15%	25µM*	-12%	-11%	-6%[46.1 µM]
COc1ccc(NC(=O)CSc2nnc(C3CC3)n2N)cc1	-4%	-3%	-15%	-3%	-11%	1%[46.1 µM]
CCOc1ccc(-c2n[nH]c(C)c2Oc2ccc(OC)cc2)c(O)c1	?	-19%	-5%	14µM*[quencher]	-19%	?
Oc1ccc(N=Nc2n[nH]c(-c3ccc(Br)cc3)n2)cc1	-15%	2.2µM*	0%	?	-16%	-12%[46.1 µM]
CCOC(=O)c1c(/N=C/c2ccccc2O)sc2c1CCC2	5%	-18%	-16%	-20%	nt	12%[46.1 µM]
CCOC(=O)c1ccccc1-c1cn2cc(Cl)ccc2n1	6%	-10%	10%	-7%	nt	-8%
Cc1ccc2onc(CC(=O)Nc3cccc(C(F)(F)F)c3)c2c1	-4%	-2%	nt	-2%	nt	nt

High-throughput results from PubChem.
